Bioassay records as filed in PubChem BioAssay.
KCNQ2 block = KCNQ2 (rat) channel inhibition. O88943. CHO-K1 KCNQ2, FluxOR thallium flux, 20 min; active compounds read low. B-score at 10 µM. 310,000 compounds, 1.1% hits;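 active means fluorescence ratio B-score at most minus 3 library SDs, with starting brightness B-score within 2 library SDs, cut at about -5.5 in these data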
Target sequence (O88943 whole entry, looked up): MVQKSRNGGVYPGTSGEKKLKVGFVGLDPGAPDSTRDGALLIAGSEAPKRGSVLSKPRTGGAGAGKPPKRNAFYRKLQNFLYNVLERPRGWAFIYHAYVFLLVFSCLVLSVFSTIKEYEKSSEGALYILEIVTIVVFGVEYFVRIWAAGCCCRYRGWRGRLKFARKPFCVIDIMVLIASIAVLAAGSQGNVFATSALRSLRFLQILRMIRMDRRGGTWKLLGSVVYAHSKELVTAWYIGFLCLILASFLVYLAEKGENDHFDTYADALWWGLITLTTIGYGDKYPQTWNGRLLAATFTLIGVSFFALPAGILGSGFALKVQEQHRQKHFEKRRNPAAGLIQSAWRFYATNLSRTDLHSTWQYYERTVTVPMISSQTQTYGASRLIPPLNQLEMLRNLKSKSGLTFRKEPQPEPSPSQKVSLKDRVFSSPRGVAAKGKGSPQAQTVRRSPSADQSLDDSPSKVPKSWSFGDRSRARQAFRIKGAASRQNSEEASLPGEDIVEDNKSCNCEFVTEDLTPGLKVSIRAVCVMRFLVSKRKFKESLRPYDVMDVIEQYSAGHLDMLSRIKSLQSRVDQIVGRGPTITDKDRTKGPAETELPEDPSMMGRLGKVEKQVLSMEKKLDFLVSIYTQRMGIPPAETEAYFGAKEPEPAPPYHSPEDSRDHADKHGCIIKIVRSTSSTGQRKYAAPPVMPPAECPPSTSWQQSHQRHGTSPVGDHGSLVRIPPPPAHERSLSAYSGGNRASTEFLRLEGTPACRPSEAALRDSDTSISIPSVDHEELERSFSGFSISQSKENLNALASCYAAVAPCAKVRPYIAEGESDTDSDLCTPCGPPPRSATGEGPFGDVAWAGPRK
KCNQ2 pot = KCNQ2 (rat) channel potentiation; O88943; CHO-K1 KCNQ2, FluxOR thallium flux fluorescence; active compounds read high; B-score at 10 µM; 310,000 compounds, 0.54% hits; AID 2239;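 active means fluorescence ratio B-score at least 3 SD of library B-scores, with initial fluorescence B-score within 3 of them, cut at about 5.3 in these data; same plate scores as AID 2156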;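 further: B-score of peak minus minimum over baseline fluorescence ratio after K+ and Tl+ stimulus; positive B-score means potentiation of KCNQ2 with more thallium influx and brighter signal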
KCNQ2 block conf = confirmation of rat KCNQ2 potassium channel inhibitors | AID 493025 | activity change, negative = inhibition, % at 10 µM | 1,000 compounds, 57% hits | shares compounds with KCNQ2 block | KCNQ2-expressing cells, thallium flux, inhibition; active compounds read low
KCNQ1 spec = selectivity of KCNQ2 inhibitors against human KCNQ1 | shares compounds with KCNQ2 block | KCNQ1-expressing cells, FluxOR thallium flux fluorescence; active compounds read low | activity change, negative = inhibition, % at 10 µM | 1,000 compounds, 15% hits | AID 493026;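 active means activity change at least 3 SD of negative controls below their mean in both duplicate wells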;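 further: CHO cells stably transfected with KCNQ1 and depolarized by potassium stimulus; peak minus minimum fluorescence over baseline after thallium addition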
CHO parental ctr = activity in parental CHO cells lacking KCNQ2 | thallium flux counter-screen; active compounds read low | AID 493029 | shares compounds with KCNQ2 block | 1,000 compounds, 14% hits | activity change, % at 10 µM
KCNQ2 inh confirm = rat KCNQ2 inhibition confirmed by electrophysiology; shares compounds with KCNQ2 block; KCNQ2-expressing cells, automated patch clamp current; calls only at 10 µM; 550 compounds, 49% hits; AID 588531
Each line names hits and unclear results; the compound was inactive in the other large screens (follow-up assays come after a bar, where shown). Sampled rows, rich in hits. Any-hit rate of the full collection: about 1.6%. Unless noted, how the calls were made is not given here.

COc1ccc(NC(=O)COc2ccc(N(C)S(=O)(=O)c3ccc(Cl)cc3)cc2)cc1OC	none (no result: KCNQ2 pot)
CC(=O)Nc1nc(-c2cccc3ccccc23)cs1	none
Cc1ccccc1-c1nc(CN2CCCC(C(=O)NCCCN3CCOCC3)C2)c(C)o1 (configuration not stated)	none
COc1ccc(-c2noc(-c3ccccc3-c3ccccc3)n2)cc1OC	KCNQ2 block -8.9 | KCNQ2 block conf inactive | KCNQ1 spec inactive | CHO parental ctr inactive
CC(C)CCNC(=O)c1ccc(CSCc2cccc(F)c2)o1	none (no result: KCNQ2 pot)
O=C(/C=C/c1ccc(Cl)cc1)N(c1ccccn1)C1CCCCC1	KCNQ2 block -8.1 | KCNQ2 block conf -44% | KCNQ1 spec -35% | CHO parental ctr -34% | KCNQ2 inh confirm active
O=C(OCC(=O)N(Cc1ccccc1)Cc1ccccc1)c1ccccc1NCCO	KCNQ2 block -7.5 | KCNQ2 block conf -34% | KCNQ1 spec inactive | CHO parental ctr inactive | KCNQ2 inh confirm active
CC(C)C(=O)Nc1ccc(NC(=S)NC(=O)c2ccccc2F)cc1	none
CC1Sc2ccc(S(=O)(=O)N3CCC(C(=O)N(C)Cc4ccccc4)CC3)cc2NC1=O (configuration not stated)	none
CCCCCN(C(=O)CCC(=O)OCC(=O)c1c(C)cc(C)cc1C)c1c(N)n(CCCC)c(=O)[nH]c1=O	none
Cc1ccc(CNS(=O)(=O)c2cc3c4c(c2)C(C)C(=O)N4CCC3)cc1 (configuration not stated)	none (no result: KCNQ2 pot)
Cc1cc(C)c(C#N)c(SCC(=O)CC(=O)OC(C)C)n1	none (no result: KCNQ2 pot)
COc1cccc(-n2c(SCC(=O)Nc3nc4ccccc4s3)nc3ccccc3c2=O)c1	KCNQ2 block -7 | KCNQ2 block conf inactive | KCNQ1 spec inactive | CHO parental ctr inactive
COc1ccccc1-n1c(SCC(=O)NCC2CCCO2)nc2c([nH]c3ccccc32)c1=O (configuration not stated)	none (no result: KCNQ2 pot)
Cc1ccccc1OCC(=O)Nc1ccccc1-c1ccccc1NC(=O)COc1ccccc1C	KCNQ2 block -5.6
CSC(SC)=C(C#N)C(=O)c1ccccc1	KCNQ2 block -7.9 | KCNQ2 block conf inactive | KCNQ1 spec inactive | CHO parental ctr inactive
CC(C)CCNc1nc(-c2ccco2)c2c(c1C#N)CCCC2	KCNQ2 block -6.8 | KCNQ2 block conf inactive | KCNQ1 spec inactive | CHO parental ctr inactive
Cc1cccnc1NC(=O)CN1C(=O)c2ccccc2S1(=O)=O	none
COc1ccc(/C=N/N=C/c2ccc(OC)c(OC)c2)cc1OC	none
COC(=O)C1=C(C)N(Cc2ccccc2)C(=NCCCCO)N[C@H]1c1ccccc1	none (no result: KCNQ2 pot)
O=C(Cc1sc(Nc2ccccc2)nc1-c1ccccc1)NCc1ccccc1	KCNQ2 block -7.1 | KCNQ2 block conf inactive | KCNQ1 spec inactive | CHO parental ctr inactive
CCOc1ccc(C(C)=O)cc1CN1C(=O)NC2(CCCCCCC2)C1=O	none
Cc1cc(C)cc(NC(=O)Nc2ccc3c(c2)N(C)C(=O)CS3)c1	none
O=C(Nc1ccc(-c2cn3c(n2)SCC3)cc1)c1ccco1	none
COc1cc2[nH]c(=O)n(CCC(=O)NCCCN3CCN(c4ccccc4F)CC3)c(=O)c2cc1OC	none
Cc1ccccc1NC(=O)/C=C/c1ccc([N+](=O)[O-])s1	KCNQ2 block -5.7
Cc1ccc(S(=O)(=O)NCc2cn3c(C)csc3n2)cc1	none
CCCCc1ccc(-n2nnnc2SCC(=O)Nc2cc(OC)c([N+](=O)[O-])cc2C)cc1	none (no result: KCNQ2 pot)
Cc1ccc(NC(=O)N(Cc2cccnc2)Cc2ccco2)cc1C	none (no result: KCNQ2 pot)
COCCn1c(CN2CCN(C(=O)c3ccco3)CC2)nc2c1c(=O)n(C)c(=O)n2C	none (no result: KCNQ2 pot)
O=C(NCCOc1ccc(F)cc1)C1CCC(=O)N(CC2CCCCC2)C1 (configuration not stated)	none
CC(C)C(c1nnnn1Cc1ccccc1)N(Cc1ccco1)Cc1cccs1 (configuration not stated)	KCNQ2 block -9 | KCNQ2 block conf -44% | KCNQ1 spec -45% | CHO parental ctr -41% | KCNQ2 inh confirm inactive
COc1ccc(N2CCN(Cc3cc4c(cc3O)CCC4)CC2)cc1	none
Cc1ccc(N2C(=O)N(CC(=O)NCc3ccccc3Cl)C(=O)C2C)cc1 (configuration not stated)	KCNQ2 block -6.6 | KCNQ2 block conf -28% | KCNQ1 spec inactive | CHO parental ctr inactive | KCNQ2 inh confirm active
CCn1c2ccccc2c2cc(NC(=O)CN3CCCC3)ccc21	none
CCOc1cc(CNn2nnnc2N)cc(Cl)c1OCC(=O)NC(C)(C)C	none (no result: KCNQ2 pot)
Cn1cnnc1SCCC(=O)Nc1ccccc1	KCNQ2 block -8.3 | KCNQ2 block conf inactive | KCNQ1 spec inactive | CHO parental ctr inactive
CC(=O)c1cccc(NC(=O)c2cc(-c3ccco3)nc3ccccc23)c1	none (no result: KCNQ2 pot)
COc1ccc(N2CCN(C3CCCN(S(=O)(=O)c4ccc(C)cc4C)C3)CC2)cc1 (configuration not stated)	none (no result: KCNQ2 pot)
Fc1cccc(CSc2ccc(-c3ccc4c(c3)OCO4)nn2)c1	none (no result: KCNQ2 pot)
COc1ccc(CNC(=O)c2nc(S(=O)(=O)Cc3ccccc3)ncc2Cl)cc1	none (no result: KCNQ2 pot)
O=C(NC(=S)Nc1ccccc1N1CCCCC1)c1ccco1	none
COc1cc(-c2nnc(NC(=O)CS(=O)(=O)c3ccc(C)cc3)o2)cc(OC)c1OC	none (no result: KCNQ2 pot)
Cc1ccccc1CC1(CO)CCCN(C(=O)CCC(=O)c2ccccc2)C1 (configuration not stated)	KCNQ2 block -8.6 | KCNQ2 block conf -30% | KCNQ1 spec inactive | CHO parental ctr inactive | KCNQ2 inh confirm active
Cc1cccc(-c2noc(CN(C(=O)CCc3ccccc3)C(C)C)n2)c1	KCNQ2 block -8 | KCNQ2 block conf -36% | KCNQ1 spec -36% | CHO parental ctr -28% | KCNQ2 inh confirm inactive
C=CCn1c(=O)c(C(=O)NCc2ccccc2Cl)c(O)c2ccccc21	KCNQ2 block -7.1 | KCNQ2 block conf inactive | KCNQ1 spec inactive | CHO parental ctr inactive
CSc1ccccc1OCc1cc(C(=O)N(C)C2CCCc3ccccc32)no1 (configuration not stated)	none (no result: KCNQ2 pot)
Cc1cc(-c2ccccc2)c2ccc(NC(=O)C(C)(C)C)nc2n1	none
CC1(C)CCCN(C(=O)N2c3ccccc3Sc3ccccc32)C1	KCNQ2 block -8.6 | KCNQ2 block conf inactive | KCNQ1 spec inactive | CHO parental ctr inactive
CC1CN(c2nnc(NC(=O)c3ccccc3)s2)CC(C)O1 (configuration not stated)	none
Cc1cc(C)c(OCC(=O)N2CC=C(c3ccccc3)CC2)c(C)c1	KCNQ2 block -6.9 | KCNQ2 block conf -29% | KCNQ1 spec inactive | CHO parental ctr inactive | KCNQ2 inh confirm inactive
c1ccc(N2CCN(c3ccccc3)C2c2cccs2)cc1	KCNQ2 block -7 | KCNQ2 block conf inactive | KCNQ1 spec inactive | CHO parental ctr inactive
